Assay results: the supplement of paper PMC9135407
Values joined by “and” are separate entries in the source; they are usually repeats but may differ in a detail not shown here. Identical values can stand only once. Counter-ions that a name gives are not always drawn. The campaign covered roughly 5,800 compounds. About 620 (11%) showed activity. This is one part of a sample in which actives are shown more often than they occur. A number with no mark means an inactive call.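 The calls were made as follows: active = score above a cut-off or among the top three wells of a plate; in these data no inactive exceeds 0.85.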

Tested on: primary human hepatic stellate cells (donor 1)
Assay: scaled lipid accumulation score (0 = DMSO-like, 1 = nortriptyline-like); higher = stronger HSC inactivation (lipid re-accumulation), active = hit call of the paper
Conditions: 48 h
[1] = library stock concentration: 1 mM
[2] = library stock concentration: 3.33 mM
[3] = library stock concentration: 10 mM
[4] = library stock concentration: 5.1 mM

Question: For `CCCCCCCC/C=C\CCCCCCCC(=O)OC[C@@H](COP(O)(O)=S)OC`, which “scaled lipid accumulation score” value [1] is on record?
Answer: The value was 0.084.

Question: Which “scaled lipid accumulation score” value [2] does the source give for `NC(=NN=Cc1ccc(-c2cccc([N+](=O)[O-])c2)o1)N[N+](=O)[O-]` [ERK Inhibitor III] here?
Answer: Its value is ≤ 0.

Question: `Cn1c2c(c3ccccc31)CCNCC2` was tested. Which “scaled lipid accumulation score” value [3] did it give?
Answer: Its value is 0.326.

Question: With `COc1cccc(C2(O)CCCCC2CN(C)C)c1` (configuration not stated) [Tramadol hydrochloride] as the molecule, how does the “scaled lipid accumulation score” value (library stock concentration: 6.7 mM) read?
Answer: The value was ≤ 0.

Question: With `COc1cccc(C2(O)CCCCC2CN(C)C)c1` (configuration not stated) [Tramadol HCl] as the molecule, how does the “scaled lipid accumulation score” value (library stock concentration: 7.6 mM) read?
Answer: Its value is ≤ 0.

Question: How did the “scaled lipid accumulation score” value [3] turn out when `COc1cccc(C2(O)CCCCC2CN(C)C)c1` (configuration not stated) [Tramadol] was run?
Answer: Its value is 0.009.

Question: Which “scaled lipid accumulation score” value [3] does the source give for `COc1ccc(CCN)cc1OC` [Homoveratrylamine] here?
Answer: The value was 0.046.

Question: For `C=CCN1C[C@H](C(=O)N(CCCN(C)C)C(=O)NCC)C[C@@H]2c3cccc4[nH]cc(c34)C[C@H]21` [Cabergoline], which “scaled lipid accumulation score” value (library stock concentration: 4.4 mM) is on record?
Answer: Its value is 0.368.

Question: Which “scaled lipid accumulation score” value does the source give for `CCN1C[C@]2(COC)CC[C@H](O)[C@@]34C5C[C@@H]6[C@@H](OC)C[C@](O)(C(CC23)C14)C5[C@H]6OC(C)=O` (some centres not stated) [Condelphine] here?
Answer: Its value is ≤ 0.

Question: For `COc1cc2c(c(OC)c1OC)-c1ccc(O)c(=O)cc1[C@@H](N)CC2` [Trimethylcolchicinic acid], which “scaled lipid accumulation score” value is on record?
Answer: Its value is 0.074.

Question: For `O=C(NC(COc1ccc2[nH]c(=O)[nH]c2c1)c1ccccc1)c1cccn(Cc2ccc(F)c(F)c2)c1=O` (configuration not stated), which “scaled lipid accumulation score” value (library stock concentration: 80 uM) is on record?
Answer: Its value is ≤ 0.

Question: And the “scaled lipid accumulation score” value (library stock concentration: 400 uM)?
Answer: Its value is ≤ 0.

Question: And the “scaled lipid accumulation score” value (library stock concentration: 2 mM)?
Answer: Its value is ≤ 0.

Question: And the “scaled lipid accumulation score” value [3]?
Answer: Its value is ≤ 0.

Question: `COc1cc([C@@H]2c3cc4c(cc3[C@H](O)[C@H]3COC(=O)[C@H]23)OCO4)cc(OC)c1OC` [Podophyllotoxin] was tested. Which “scaled lipid accumulation score” value did it give?
Answer: Its value is ≤ 0.

Question: What about the “scaled lipid accumulation score” value [3] of the same molecule?
Answer: The value was 0.288.

Question: What does the source list for `COc1cc([C@@H]2c3cc4c(cc3[C@H](O)[C@H]3COC(=O)[C@H]23)OCO4)cc(OC)c1OC` [Podofilox]?
Answer: scaled lipid accumulation score (library stock concentration: 4.8 mM): 0.201; scaled lipid accumulation score [3]: 0.419

Question: What does the source list for `C/C=C(\C)C(=O)N[C@@H](c1ccccc1)[C@@H](O)C(=O)O[C@H]1C[C@@]2(O)[C@@H](OC(=O)c3ccccc3)[C@@H]3[C@]4(OC(C)=O)CO[C@@H]4C[C@H](O)[C@@]3(C)C(=O)[C@H](OC(C)=O)C(=C1C)C2(C)C` [Cephalomannine]?
Answer: scaled lipid accumulation score [2]: ≤ 0; scaled lipid accumulation score [3]: ≤ 0

Question: Which “scaled lipid accumulation score” value [3] does the source give for `O=C(CCCN1CCC2(CC1)C(=O)NCN2c1ccccc1)c1ccc(F)cc1` [Spiperone hydrochloride] here?
Answer: The value was 0.74 and 0.784.

Question: Which “scaled lipid accumulation score” value [3] does the source give for `O=C(CCCN1CCC2(CC1)C(=O)N(Cc1cccc(F)c1)CN2c1ccccc1)c1ccc(F)cc1.O=C(O)/C=C\C(=O)O` [3'-Fluorobenzylspiperone maleate] here?
Answer: Its value is 0.967 (active).

Question: Which results are given for `O=C(CCCN1CCC2(CC1)C(=O)NCN2c1ccccc1)c1ccc(F)cc1` [Spiperone] [listing 1 of 2 here]?
Answer: scaled lipid accumulation score: 0.119; scaled lipid accumulation score [4]: 0.399; scaled lipid accumulation score [3]: ≤ 0

Question: `O=C(CCCN1CCC2(CC1)C(=O)NCN2c1ccccc1)c1ccc(F)cc1` [Spiperone] [listing 2 of 2 here] was tested. Which “scaled lipid accumulation score” value [4] did it give?
Answer: Its value is 0.939 (active).

Question: How did the “scaled lipid accumulation score” value [1] turn out when `O=C(NCCN1CCC2(CC1)C(=O)NCN2c1ccccc1)c1ccc2ccccc2c1` was run?
Answer: Its value is ≤ 0.

Question: With `CC(N)c1cccc(Cl)c1Cl` (configuration not stated) as the molecule, how does the “scaled lipid accumulation score” value [3] read?
Answer: The value was 0.208.

Question: With `O=C(O)c1ccc2[nH]cc(CCCCN3CC=C(c4ccccc4)CC3)c2c1` [Carmoxirole hydrochloride] as the molecule, how does the “scaled lipid accumulation score” value [3] read?
Answer: Its value is 0.073.

Question: `CN1C2CC(O)CC1C1OC12` (configuration not stated) [Scopine] was tested. Which “scaled lipid accumulation score” value [2] did it give?
Answer: Its value is ≤ 0.

Question: And the “scaled lipid accumulation score” value [3]?
Answer: The value was ≤ 0.

Question: `CCCCCCCCCCCCCCCC(=O)OCC(COP(=O)([O-])OCC[N+](C)(C)C)OC(C)=O` (configuration not stated) was tested. Which “scaled lipid accumulation score” value [1] did it give?
Answer: Its value is 0.014.

Question: For `C=C(C)[C@@H]1[C@H]2OC(=O)[C@@H]1[C@]1(O)C[C@H]3O[C@]34C(=O)O[C@H]2[C@]14C.CC(C)(O)[C@@H]1[C@H]2OC(=O)[C@@H]1[C@]1(O)C[C@H]3O[C@]34C(=O)O[C@H]2[C@]14C` [Picrotin - Picrotoxinin], which “scaled lipid accumulation score” value [3] is on record?
Answer: Its value is ≤ 0.

Question: Which “scaled lipid accumulation score” value does the source give for `c1cncc(C2=NCCC2)c1` [Myosmine] here?
Answer: The value was ≤ 0.

Question: Which “scaled lipid accumulation score” value [3] does the source give for `CC(=O)OCC1=C(C(=O)[O-])N2C(=O)[C@@H](NC(=O)CCC[C@@H](N)C(=O)[O-])[C@H]2SC1.[Zn+2]` [Cephalosporin C zinc salt] here?
Answer: The value was 0.329.

Question: With `COc1cc2c3cc1Oc1c(OC)c(OC)cc4c1[C@@H](Cc1cccc(c1)Oc1ccc(c(O)c1)C[C@@H]3N(C)CC2)N(C)CC4` [Berbamine hydrochloride] as the molecule, how does the “scaled lipid accumulation score” value [3] read?
Answer: Its value is ≤ 0.

Question: How did the “scaled lipid accumulation score” value [3] turn out when `COc1ccc(C[C@H]2NC[C@H](O)[C@H]2OC(C)=O)cc1` [Anisomycin] [listing 1 of 3 here] was run?
Answer: The value was 1.39 (active).

Question: Which “scaled lipid accumulation score” value does the source give for `COc1ccc(C[C@H]2NC[C@H](O)[C@H]2OC(C)=O)cc1` [Anisomycin] [listing 2 of 3 here] here?
Answer: The value was 1.05 (active).

Question: How did the “scaled lipid accumulation score” value [3] turn out when `COc1ccc(C[C@H]2NC[C@H](O)[C@H]2OC(C)=O)cc1` [Anisomycin] [listing 3 of 3 here] was run?
Answer: Its value is 0.806.

Question: `COc1ccc(C[C@@H]2NC[C@@H](O)[C@@H]2OC(C)=O)cc1` [Anisomycin] was tested. Which “scaled lipid accumulation score” value (library stock concentration: 18.8 mM) did it give?
Answer: Its value is 0.899 (active).

Question: With `O[C@@H]1CCCC[C@H]1N1CCC(c2ccccc2)CC1` [L(-)-vesamicol hydrochloride] as the molecule, how does the “scaled lipid accumulation score” value read?
Answer: The value was ≤ 0.

Question: For `CC(C)(C)NCC(O)COc1cccc2[nH]c(C#N)cc12` (configuration not stated) [Cyanopindolol hemifumarate], which “scaled lipid accumulation score” value [3] is on record?
Answer: The value was 0.049.

Question: For `CC(C)[C@@H]1NC(=O)[C@H](C)OC(=O)[C@@H](C(C)C)NC(=O)[C@@H](C(C)C)OC(=O)[C@H](C(C)C)NC(=O)[C@H](C)OC(=O)[C@@H](C(C)C)NC(=O)[C@@H](C(C)C)OC(=O)[C@H](C(C)C)NC(=O)[C@H](C)OC(=O)[C@@H](C(C)C)NC(=O)[C@@H](C(C)C)OC1=O` [Valinomycin], which “scaled lipid accumulation score” value (library stock concentration: 4.5 mM) is on record?
Answer: Its value is 0.447.

Question: For `CC1=NN=C(c2ccc(N)cc2)c2cc3c(cc2C1)OCO3`, which “scaled lipid accumulation score” value [3] is on record?
Answer: The value was ≤ -0.07 and ≤ -0.006.

Question: How did the “scaled lipid accumulation score” value turn out when `CC[C@H](C)[C@H]1O[C@]2(C=C[C@@H]1C)C[C@@H]1C[C@@H](C/C=C(\C)[C@@H](O[C@H]3C[C@H](OC)[C@@H](O[C@H]4C[C@H](OC)[C@@H](O)[C@H](C)O4)[C@H](C)O3)[C@@H](C)/C=C/C=C3\CO[C@@H]4[C@H](O)C(C)=C[C@@H](C(=O)O1)[C@]34O)O2.CO[C@H]1C[C@H](O[C@H]2[C@H](C)O[C@@H](O[C@@H]3/C(C)=C/C[C@@H]4C[C@@H](C[C@]5(C=C[C@H](C)[C@@H](C(C)C)O5)O4)OC(=O)[C@@H]4C=C(C)[C@@H](O)[C@H]5OC/C(=C\C=C\[C@@H]3C)[C@]54O)C[C@@H]2OC)O[C@@H](C)[C@@H]1O` [Avermectin B1] was run?
Answer: Its value is ≤ 0.

Question: Which “scaled lipid accumulation score” value (library stock concentration: 2.3 mM) does the source give for `CC[C@H](C)[C@H]1O[C@]2(C=C[C@@H]1C)C[C@@H]1C[C@@H](C/C=C(\C)[C@@H](O[C@H]3C[C@H](OC)[C@@H](O[C@H]4C[C@H](OC)[C@@H](O)[C@H](C)O4)[C@H](C)O3)[C@@H](C)/C=C/C=C3\CO[C@@H]4[C@H](O)C(C)=C[C@@H](C(=O)O1)[C@]34O)O2.CO[C@H]1C[C@H](O[C@H]2[C@H](C)O[C@@H](O[C@@H]3/C(C)=C/C[C@@H]4C[C@@H](C[C@]5(C=C[C@H](C)[C@@H](C(C)C)O5)O4)OC(=O)[C@@H]4C=C(C)[C@@H](O)[C@H]5OC/C(=C\C=C\[C@@H]3C)[C@]54O)C[C@@H]2OC)O[C@@H](C)[C@@H]1O` [Abamectin] here?
Answer: The value was 0.027 and ≤ 0.

Question: `CC[C@H](C)[C@H]1O[C@]2(C=C[C@@H]1C)C[C@@H]1C[C@@H](C/C=C(\C)[C@@H](O[C@H]3C[C@H](OC)[C@@H](O[C@H]4C[C@H](OC)[C@@H](O)[C@H](C)O4)[C@H](C)O3)[C@@H](C)/C=C/C=C3\CO[C@@H]4[C@H](O)C(C)=C[C@@H](C(=O)O1)[C@]34O)O2.CO[C@H]1C[C@H](O[C@H]2[C@H](C)O[C@@H](O[C@@H]3/C(C)=C/C[C@@H]4C[C@@H](C[C@]5(C=C[C@H](C)[C@@H](C(C)C)O5)O4)OC(=O)[C@@H]4C=C(C)[C@@H](O)[C@H]5OC/C(=C\C=C\[C@@H]3C)[C@]54O)C[C@@H]2OC)O[C@@H](C)[C@@H]1O` [Avermectin b1] was tested. Which “scaled lipid accumulation score” value [3] did it give?
Answer: The value was ≤ 0.
